Results: the supplement of paper PMC6992640
± gives the standard deviation of the averaged measurements.

Key:
Assay in all cases: cell viability (% of vehicle); higher = less cytotoxic
Settings in all cases: 10 µM; 72 h
HCI01 = test system: HCI01 (cells of a triple-negative basal-like breast cancer xenograft)
HCI03 = test system: HCI03 (cells of an ER-positive luminal breast cancer xenograft)
HCI09 = test system: HCI09 (cells of a triple-negative luminal androgen receptor type breast cancer xenograft)
HCI11 = test system: HCI11 (cells of an ER-positive luminal breast cancer xenograft)
HCI13 = test system: HCI13 (cells of an ER-positive luminal breast cancer xenograft)
HCI16 = test system: HCI16 (cells of a triple-negative basal-like breast cancer xenograft)
UCD52 = test system: UCD52 (cells of a triple-negative basal-like breast cancer xenograft)
WHIM2 = test system: WHIM2 (cells of a triple-negative basal-like breast cancer xenograft)
WHIM30 = test system: WHIM30 (cells of a triple-negative basal-like breast cancer xenograft)
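Further: PDX cells carrying CMV promoter-driven luciferase, viability read as total photon flux per second by IVIS imaging following D-luciferin, vehicle control 0.1% DMSO.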

Structure (SMILES) | cell viability (HCI01) | cell viability (HCI03) | cell viability (HCI09) | cell viability (HCI11) | cell viability (HCI13) | cell viability (HCI16) | cell viability (UCD52) | cell viability (WHIM2) | cell viability (WHIM30)
CN1C2CCC1CC(OC(c1ccccc1)c1ccccc1)C2.CS(=O)(=O)O (configuration not stated) [Benztropine mesylate] | 189 ± 60 | 108 | 110 ± 13 | 94 | 120 ± 14 | 125 | 80.4 ± 7.7 | 83.4 ± 12 | 141 ± 1.6
CCCCC1C(=O)N(c2ccccc2)N(c2ccccc2)C1=O [Phenylbutazone] | 89.4 ± 24 | 129 | 86.7 ± 11 | 97.2 | 127.3 ± 0.28 | 120 | 88.9 ± 1.4 | 89 ± 23 | 119 ± 3.8
O=S(=O)(O)NC1CCCCC1 [Cyclamic acid] | 91.4 ± 14 | 118 | 94.4 ± 2 | 91.9 | 58.1 ± 1.3 | 121 | 88.7 ± 18 | 104 ± 13 | 106 ± 5.2
CC1=C(CC(=O)O)c2cc(F)ccc2C1=Cc1ccc(S(C)=O)cc1 (configuration not stated) [Sulindac] | 92.1 ± 23 | 89.2 | 81.5 ± 4.2 | 76.2 | 108 ± 0.55 | 119 | 97.3 ± 3.1 | 88.7 ± 6.6 | 104 ± 13
CC(CN(C)C)CN1c2ccccc2CCc2ccccc21.O=C(O)/C=C\C(=O)O (configuration not stated) [Trimipramine (maleate)] | 99.2 ± 13 | 101 | 91.6 ± 9.4 | 69 | 92.2 ± 2.7 | 105 | 86.9 ± 1.5 | 77.6 ± 15 | 93.3 ± 1.9
CC1OC(OCC2OC(Oc3c(-c4ccc(O)c(O)c4)oc4cc(O)cc(O)c4c3=O)C(O)C(O)C2O)C(O)C(O)C1O (configuration not stated) [Rutin] | 107 ± 32 | 128 | 101 ± 9.8 | 102 | 118 ± 8.5 | 138 | 103 ± 14 | 122 ± 9.8 | 101 ± 13
CN(C)CCC(c1ccc(Br)cc1)c1ccccn1.O=C(O)C=CC(=O)O (configuration not stated) [Brompheniramine hydrogen maleate] | 119 ± 19 | 117 | 103 ± 1.9 | 99.5 | 142 ± 4.6 | 118 | 74.9 ± 2.3 | 97.9 ± 3.3 | 113.4 ± 1.1
N#CC(c1ccc(Cl)cc1)c1c(Cl)cc(-n2ncc(=O)[nH]c2=O)cc1Cl (configuration not stated) [Diclazuril] | 98.7 ± 32 | 119 | 64 ± 57 | 95.3 | 59.1 ± 10 | 123 | 96.3 ± 31 | 115 ± 19 | 161 ± 11
CNCC(O)c1cccc(O)c1.Cl (configuration not stated) [Phenylephrine HCl] | 110 ± 2.1 | 126 | 103 ± 22 | 105 | 78 ± 4.8 | 97.2 | 87.5 ± 4.1 | 86.1 ± 7.8 | 109 ± 7.6
NC(N)=Nc1nc(CSCCC(N)=NS(N)(=O)=O)cs1 [Famotidine] | 120 ± 16 | 127 | 103 ± 8.7 | 98.9 | 149 ± 20 | 98.6 | 78.5 ± 6.2 | 85.9 ± 6.1 | 165 ± 4.1
COc1c(N2CC3CCCNC3C2)c(F)cc2c(=O)c(C(=O)O)cn(C3CC3)c12.Cl (configuration not stated) [Moxifloxacin HCl] | 132 ± 5.7 | 124 | 97.1 ± 3.3 | 120 | 113 ± 14 | 114 | 133 ± 11 | 92.3 ± 8.9 | 134 ± 16
CCCNC(=O)NS(=O)(=O)c1ccc(Cl)cc1 [Chlorpropamide] | 121 ± 28 | 113 | 73.9 ± 18 | 82.9 | 81.8 ± 25 | 105 | 92.5 ± 5.9 | 99.5 ± 14 | 104 ± 4.6
CC12C=CC(=O)C=C1CCC1C2C(=O)CC2(C)C1CCC2(O)C(=O)CO (configuration not stated) [Prednisone] | 71.1 ± 46 | 93.9 | 118 ± 37 | 98.9 | 165 ± 8.5 | 138 | 103 ± 3.1 | 92.6 ± 38 | 130 ± 13
N=C(N)c1ccc(OCCCCCOc2ccc(C(=N)N)cc2)cc1.O=S(=O)(O)CCO.O=S(=O)(O)CCO [Pentamidine isethionate] | 98.1 ± 3.2 | 104 | 27.495 ± 0.0084 | 74.7 | 180 ± 61 | 87.7 | 91.2 ± 2.3 | 85.2 ± 19 | 113 ± 7.6
O=C(O)CCc1nc(-c2ccccc2)c(-c2ccccc2)o1 [Oxaprozin] | 121 ± 25 | 102 | 89.1 ± 2.8 | 106 | 108 ± 1.6 | 122 | 99.29 ± 0.38 | 101 ± 11 | 151 ± 17
CC1(C)SC2C(NC(=O)Cc3ccccc3)C(=O)N2C1C(=O)[O-].[Na+] (configuration not stated) [Penicillin G Sodium] | 170 ± 78 | 105 | 91.8 ± 20 | 105 | 70.7 ± 9.5 | 111 | 99.7 ± 20 | 108 ± 14 | 109 ± 5.6
CC1c2cccc(O)c2C(O)=C2C(=O)C3(O)C(O)=C(C(N)=O)C(=O)C(N(C)C)C3C(O)C21.Cl (configuration not stated) [Doxycycline hyclate] | 159 ± 22 | 109 | 94.8 ± 12 | 114 | 107 ± 5.1 | 134 | 111 ± 3.3 | 90.9 ± 9.3 | 173 ± 22
COC(=O)C1=COC(OC2OC(CO)C(O)C(O)C2O)C2C(CO)=CCC12 (configuration not stated) [Geniposide] | 104 ± 24 | 158 | 104 ± 21 | 98.3 | 95.3 ± 7.7 | 116 | 116 ± 1.3 | 83.6 ± 4.8 | 96.53 ± 0.79
C[N+](C)(C)CCOC(N)=O.[Cl-] [Carbamoylcholine chloride] | 108 ± 11 | 120 | 89.4 ± 1.1 | 71.4 | 112 ± 4.6 | 124 | 95.6 ± 2.4 | 127 ± 7 | 98.9 ± 1.4

Structure (SMILES) | cell viability (HCI01) | cell viability (HCI03) | cell viability (HCI09) | cell viability (HCI11) | cell viability (HCI13) | cell viability (HCI16) | cell viability (UCD52) | cell viability (WHIM2) | cell viability (WHIM30)
Cc1cc2c(cc1S(N)(=O)=O)S(=O)(=O)CCC2 [Meticrane] | 109 ± 8.8 | 117 | 102 ± 6.3 | 89 | 103 ± 9.6 | 110 | 96.3 ± 10 | 97 ± 7.5 | 80.4 ± 2.8
O=C([O-])C(O)C(O)C(O)C(O)C(O)CO.O=C([O-])C(O)C(O)C(O)C(O)C(O)CO.[Ca+2] (configuration not stated) [Calcium Gluceptate] | 134 ± 3.3 | 162 | 112 ± 4.9 | 127 | 110 ± 8.2 | 124 | 87.2 ± 13 | 109 ± 3.2 | 141 ± 8.1
CCN(CC)C(=O)C(C#N)=Cc1cc(O)c(O)c([N+](=O)[O-])c1 [Entacapone] | 121 ± 8.8 | 159 | 105 ± 2.4 | 80.8 | 98.77 ± 0.41 | 105 | 98.7 ± 14 | 192 ± 14 | 104 ± 7
CCC(Nc1ncnc2nc[nH]c12)c1nc2cccc(F)c2c(=O)n1-c1ccccc1 (configuration not stated) [CAL-101 (Idelalisib, GS-1101)] | 91.6 ± 8.4 | 80.7 | 88.2 ± 19 | 76.8 | 51.9 ± 3.4 | 68.1 | 68.3 ± 3 | 62.8 ± 2.9 | 121.9 ± 0.48
CC1c2cccc(O)c2C(O)=C2C(=O)C3(O)C(O)=C(C(N)=O)C(=O)C(N(C)C)C3C(O)C21.Cl (configuration not stated) [Doxycycline HCl] | 91.6 ± 4.1 | 106 | 90.6 ± 17 | 83.7 | 84 ± 14 | 104 | 89.9 ± 2.7 | 118 ± 14 | 98.7 ± 9.1
O=c1[nH]c(=O)n(C2CC(O)C(CO)O2)cc1C(F)(F)F (configuration not stated) [Triflurdine (Viroptic)] | 123 ± 1.4 | 132 | 137 ± 70 | 111 | 147 ± 24 | 97.1 | 116 ± 1.5 | 87.8 ± 36 | 132 ± 15
O=C(O)c1ccc2c(c1)nc(Nc1cccc(Cl)c1)c1ccncc12 [CX-4945 (Silmitasertib)] | 115 ± 62 | 111 | 28.5 ± 13 | 137 | 192 ± 22 | 106 | 78 ± 8.1 | 99.48 ± 0.45 | 79.9 ± 14
CN1CCC(=C2c3ccccc3C=Cc3ccccc32)CC1.Cl [Cyproheptadine hydrochloride] | 91 ± 16 | 115 | 83.3 ± 9 | 95.8 | 89.6 ± 1.1 | 90.1 | 79.8 ± 13 | 81.1 ± 14 | 116 ± 10
CN(C)CCCC1(c2ccc(F)cc2)OCc2cc(C#N)ccc21.O=C(O)C(=O)O (configuration not stated) [Escitalopram Oxalate] | 99.8 ± 9.9 | 114 | 97.3 ± 12 | 86.2 | 93.6 ± 18 | 128 | 90.9 ± 5.2 | 87.5 ± 5.9 | 157 ± 21
CCC(CO)NCCNC(CC)CO.Cl.Cl (configuration not stated) [Ethambutol HCl] | 98.6 ± 2.4 | 122 | 102 ± 7.8 | 103 | 146 ± 15 | 102 | 86.7 ± 3 | 93.4 ± 21 | 153 ± 7.2
c1cc(CN2CCCNCCNCCCNCC2)ccc1CN1CCCNCCNCCCNCC1 [Plerixafor (AMD3100)] | 99.4 ± 11 | 86.8 | 92.6 ± 9.3 | 84.7 | 85.1 ± 4.1 | 87.9 | 92.3 ± 9.7 | 73 ± 11 | 110 ± 12
C=CCNC(N)=S [Allylthiourea] | 96.4 ± 7.7 | 118 | 94.1 ± 19 | 97.4 | 64.8 ± 14 | 107 | 129 ± 35 | 108 ± 35 | 130 ± 8
CN(Cc1cnc2nc(N)nc(N)c2n1)c1ccc(C(=O)NC(CCC(=O)O)C(=O)O)cc1 (configuration not stated) [Methotrexate] | 101 ± 8.6 | 115 | 91.1 ± 13 | 113 | 104 ± 7.5 | 93.4 | 89.1 ± 8.7 | 101 ± 2.1 | 94.9 ± 13
CC[C@H](C)[C@@H]1NC(=O)[C@H](Cc2ccc(O)cc2)NC(=O)[C@@H](N)CSSC[C@@H](C(=O)N2CCC[C@H]2C(=O)N[C@@H](CC(C)C)C(=O)NCC(N)=O)NC(=O)[C@H](CC(N)=O)NC(=O)[C@H](CCC(N)=O)NC1=O [Oxytocin] | 116 ± 13 | 110 | 99.7 ± 2.2 | 69.2 | 134 ± 41 | 128 | 115 ± 1.7 | 126 ± 1.9 | 134 ± 8.1
COc1ccc(C2(C#N)CCC(C(=O)O)CC2)cc1OC1CCCC1 (configuration not stated) [Cilomilast] | 120 ± 9.7 | 114 | 89 ± 22 | 88.4 | 104 ± 9.8 | 146 | 103 ± 12 | 117 ± 8.9 | 113.9 ± 0.63
NS(=O)(=O)c1cc2c(cc1Cl)NC=NS2(=O)=O [Chlorothiazide] | 101 ± 4.1 | 149 | 102 ± 12 | 121 | 134 ± 16 | 90 | 93.8 ± 13 | 89.4 ± 27 | 124 ± 29
COc1ccccc1OCC(O)COC(N)=O (configuration not stated) [Methyocarbamol] | 148 ± 10 | 132 | 144 ± 44 | 108 | 109 ± 3.5 | 111 | 104 ± 8.4 | 104 ± 27 | 134 ± 2.3
COC(=O)C1C2CC3c4[nH]c5cc(OC)ccc5c4CCN3CC2CC(OC(=O)c2cc(OC)c(OC)c(OC)c2)C1OC (configuration not stated) [Reserpine] | 123 ± 29 | 112 | 92.8 ± 4.8 | 89 | 129 ± 10 | 132 | 105 ± 1.3 | 88.36 ± 0.5 | 109 ± 7.1
CC1(C)SC2C(NC(=O)C(N)c3ccccc3)C(=O)N2C1C(=O)[O-].[Na+] (configuration not stated) [Ampicillin] | 101.47 ± 0.042 | 101 | 104 ± 9.8 | 84.6 | 86.7 ± 9.1 | 78.9 | 83.5 ± 3.9 | 77.9 ± 1.1 | 112 ± 20
